Counter-ions that a name gives are not always drawn. A number with no mark means an inactive call.
The compounds below were run on NCI-H1688 (assay: inhibition of cell viability relative to untreated control (fraction); higher = stronger growth inhibition, active = 0.5 or more). Conditions: 30 µM; 24 h.
Method: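 Natural product library (TargetMol, 640 compounds) screened on NCI-H1688 SCLC cells at 30 µM for 24 h; viability by CCK-8 absorbance at 450 nm, normalised to untreated control and expressed as inhibition rate (fraction). Compounds with >50% reduction in viability were selected as hits.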

SMILES | inhibition of cell viability
C[C@@H]1[C@H](O)[C@@H](C)/C=C/C=C/CC/C=C/C=C/C=C/C=C/[C@H](O[C@H]2O[C@@H](C)[C@H](O)[C@@H](N)[C@H]2O)C[C@@H]2O[C@](O)(C[C@@H](O)[C@H](O)CC[C@@H](O)C[C@@H](O)C[C@@H](O)CC(=O)O[C@H]1C)C[C@H](O)[C@H]2C(=O)O [Nystatin (Fungicidin)] | 0.267
C[C@H]1O[C@H](O[C@H]2[C@H](O)[C@@H](O)[C@@H](O)[C@H](O)[C@@H]2O)[C@@H](N)C[C@@H]1NC(=N)C(=O)O [Kasugamycin hydrochloride] | 0.294
C[C@@H]1C(=O)O[C@H]2[C@H](O)[C@@]34O[C@@H]5OC(=O)[C@H](O)[C@@]56[C@H](C(C)(C)C)[C@H](O)C(OC3=O)[C@]64[C@@]12O (stereo not given in full) [Ginkgolide C] | -0.00562
CN(C)CCc1ccc(O)cc1 [Hordenine] | 0.0129
CNCC(O)c1ccc(O)cc1 (stereo not given) [Synephrine] | 0.204
N#CCCN [3-Aminopropionitrile fumarate] | -0.137
CC(C)=CCC[C@](C)(O)[C@H]1CC[C@]2(C)[C@@H]1[C@H](O)C[C@@H]1[C@@]3(C)CC[C@H](O)C(C)(C)[C@@H]3[C@@H](O[C@@H]3O[C@H](CO)[C@@H](O)[C@H](O)[C@H]3O)C[C@]12C [Ginsenoside Rh1] | 0.0296
COc1ccc(CC2NCCc3cc(OC)c(OC)cc32)cc1OC (stereo not given) [Tetrahydropapaverine hydrochloride] | 0.125
CC1=C2C(=O)[C@H]3[C@@H](CC=C4C[C@@H](O)CC[C@@]43C)[C@@H]2CC[C@]12O[C@@H]1C[C@H](C)CN[C@H]1[C@H]2C [Jervine] | 0.601 (active)
CC1=C2C[C@H]3[C@@H](CC=C4C[C@@H](O)CC[C@@]43C)[C@@H]2CC[C@]12O[C@@H]1C[C@H](C)CN[C@H]1[C@H]2C [Cyclopamine] | 0.162
O=C(/C=C/c1ccccc1)OC[C@H]1O[C@@H](O[C@@H]2OC=C[C@H]3[C@H](O)[C@@H]4O[C@]4(CO)[C@@H]23)[C@H](O)[C@@H](O)[C@@H]1O [Picroside I] | 0.253
O=c1ccc2ccc3occc3c2o1 [Isopsoralen] | -0.0131
S=C=NCc1ccccc1 [Benzyl isothiocyanate] | 0.59 (active)
C[C@]12CCC(=O)C=C1CC[C@@H]1[C@@H]2C(=O)C[C@]2(C)C(=O)CC[C@@H]12 [Adrenosterone] | -0.0418
COC(=O)C1=CCCN(C)C1 [Arecoline HBr] | 0.105
CN1CCc2cc3c(cc2C1O)OCO3 (stereo not given) [Hydrastinine hydrochloride] | 0.248
Cc1c2ccncc2c(C)c2c1[nH]c1ccccc12 [Ellipticine] | 0.996 (active)
CC(=O)O[C@H]1C(=O)[C@@]2(C)[C@H]([C@H](OC(=O)c3ccccc3)[C@]3(O)C[C@H](O)C(C)=C1C3(C)C)[C@]1(OC(C)=O)CO[C@@H]1C[C@@H]2O [Baccatin III] | 0.535 (active)
CC[C@H](C)[C@H]1O[C@]2(C=C[C@@H]1C)C[C@@H]1C[C@@H](C/C=C(\C)[C@@H](O[C@H]3C[C@H](OC)[C@@H](O[C@H]4C[C@H](OC)[C@@H](O)[C@H](C)O4)[C@H](C)O3)[C@@H](C)/C=C/C=C3\CO[C@@H]4[C@H](O)C(C)=C[C@@H](C(=O)O1)[C@]34O)O2.CO[C@H]1C[C@H](O[C@H]2[C@H](C)O[C@@H](O[C@@H]3/C(C)=C/C[C@@H]4C[C@@H](C[C@]5(C=C[C@H](C)[C@@H](C(C)C)O5)O4)OC(=O)[C@@H]4C=C(C)[C@@H](O)[C@H]5OC/C(=C\C=C\[C@@H]3C)[C@]54O)C[C@@H]2OC)O[C@@H](C)[C@@H]1O [Abamectin] | 1.01 (active)
CN(CC(=O)O)C(=N)NP(=O)(O)O [Creatine phosphate disodium salt] | 0.256
NCC(O)c1ccc(O)cc1 (stereo not given) [Octopamine hydrochloride] | -0.206
CN1CCc2cc3c(cc2C1C1OC(=O)c2c1ccc1c2OCO1)OCO3 (single isomer, unassigned; (+)) [(+)-Bicuculline] | -0.023
COc1ccc2c(c1)[nH]c1c(C)nccc12 [Harmine] | 0.462
C=C(C)[C@H]1Cc2c(ccc3c2O[C@@H]2COc4cc(OC)c(OC)cc4[C@@H]2C3=O)O1 [Rotenone] | 0.823 (active)
CC(C)=CCOc1c2occc2cc2ccc(=O)oc12 [Imperatorin] | 0.0251
CC[C@@]1([C@@H]2O[C@@H]([C@H]3O[C@@](O)(CO)[C@H](C)C[C@@H]3C)C[C@@H]2C)CC[C@H]([C@]2(C)CC[C@]3(C[C@H](O)[C@@H](C)[C@@H]([C@@H](C)[C@@H](OC)[C@H](C)C(=O)O)O3)O2)O1 [Monensin sodium salt] | 0.761 (active)
CC(C)=CCC[C@](C)(O)[C@H]1CC[C@]2(C)[C@@H]1[C@H](O)C[C@@H]1[C@@]3(C)CC[C@H](O[C@@H]4O[C@H](CO)[C@@H](O)[C@H](O)[C@H]4O)C(C)(C)[C@@H]3CC[C@]12C [Ginsenoside Rh2] | 0.269
O=C1C[C@@H]2OCC=C3CN4CC[C@]56c7ccccc7N1[C@H]5[C@H]2[C@H]3C[C@H]46 [Strychnine] | -0.0859
COc1cc([C@@H]2c3cc4c(cc3[C@H](O)[C@H]3COC(=O)[C@H]23)OCO4)cc(OC)c1OC [Podophyllotoxin] | 0.839 (active)
C1=C2CCCN[C@H]2[C@@H]2C[C@H]1[C@H]1CCCCN1C2 [Aloperine] | 0.311
